Bioassay records from PubChem.
PKM2 inhibitor: blocks activity of human pyruvate kinase M2; purified PKM2, ATP generation, Kinase-Glo luminescence; Potency, µM (doses to about 57.5 µM), for the others: top-dose activity change, negative = inhibition, hits mostly inhibitors; P14618; actives 0.058% (n = 260,000); also: potency is read from the fitted curve at half-maximal effect; nearly all actives have a fitted effect of over 60% in size
Target sequence (P14618 whole entry, looked up): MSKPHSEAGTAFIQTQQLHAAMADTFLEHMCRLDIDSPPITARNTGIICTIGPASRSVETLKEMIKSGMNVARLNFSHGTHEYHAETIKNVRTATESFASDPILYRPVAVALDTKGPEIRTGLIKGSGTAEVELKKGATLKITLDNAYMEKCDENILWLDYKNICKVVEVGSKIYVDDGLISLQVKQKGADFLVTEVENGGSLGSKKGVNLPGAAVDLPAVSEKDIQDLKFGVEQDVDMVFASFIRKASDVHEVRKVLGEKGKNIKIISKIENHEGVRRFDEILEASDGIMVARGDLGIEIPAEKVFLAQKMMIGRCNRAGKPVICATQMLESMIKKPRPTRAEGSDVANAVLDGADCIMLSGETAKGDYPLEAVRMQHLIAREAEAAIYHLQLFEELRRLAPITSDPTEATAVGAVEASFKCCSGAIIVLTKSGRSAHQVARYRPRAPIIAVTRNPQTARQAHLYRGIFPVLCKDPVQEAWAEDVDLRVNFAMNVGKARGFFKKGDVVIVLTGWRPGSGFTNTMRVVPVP
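Coupled luciferase luminescence (Kinase-Glo) detects ATP generated from 0.1 mM ADP and 0.5 mM PEP in imidazole buffer pH 7.2 with KCl, MgCl2; 1 h at room temperature. Enzyme at intermediate activity; normalized to uninhibited and no-enzyme controls.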
PKM2 inh CRC: confirmation of human pyruvate kinase M2 inhibitors, concentration-response | shares compounds with PKM2 inhibitor | purified hPK-M2, Kinase-Glo ATP luminescence, 1 h | Potency, µM (doses to about 57.5 µM), for inactives: top-dose activity change, negative = inhibition, hits mostly inhibitors | actives 50% (n = 55)
PKM2 FLuc cs: firefly luciferase inhibition counter-screen. shares compounds with PKM2 inhibitor. Kinase-Glo firefly luciferase, luminescence, 8 min. Potency, µM (doses to about 57.5 µM), without a hit: top-dose activity, negative = inhibition, actives largely listed as inhibitors. actives 30% (n = 55)
PKM2 inh LDH: PKM2 (human) inhibition, NADH coupled readout; shares compounds with PKM2 inhibitor; purified hPK-M2, LDH-coupled NADH fluorescence kinetic; Potency, µM (top dose mostly 57.5 µM), inactives show top-dose activity change, negative = inhibition, most hits filed as inhibitors; 55 tested, under 10 active; AID 2267
Starred values were filed as active, the others as inactive; ? = inconclusive; / = no result given; [ ] = dose if it differs, or a comment. Only a selection was taken, and hits are over-represented in it overall. Calls follow the shape of the dose curve; as a rule, active = well fitted curve in the direction sought with a large enough effect; inconclusive = small, poorly fitted or top-dose-only effect, or another doubt; inactive = no such curve, though single readings can be large; an effect the other way counts as inactive or inconclusive.

SMILES | PKM2 inhibitor | others
CCOC(=O)C1=C(C)N(C)C(=O)NC1c1cccc2ccccc12 (stereo not given) | -25%
Cc1ccc2nc(-c3cccs3)c(Nc3ccccc3)n2c1 | / | PKM2 inh CRC=3%;PKM2 FLuc cs=-4%;PKM2 inh LDH=-7%
O=C(c1cc(S(=O)(=O)N2CCOCC2)ccc1Cl)N1CCN(c2ccccn2)CC1 | 87%
CCOc1ccc(OCC(=O)Nc2nccs2)cc1 | 10µM* | PKM2 inh CRC=10µM*;PKM2 FLuc cs=?;PKM2 inh LDH=-2%
Cc1ccccc1Nc1c(-c2ccccc2)nc2cccc(C)n12 | / | PKM2 inh CRC=4%;PKM2 FLuc cs=-2%;PKM2 inh LDH=?
COC(=O)c1cc(-c2ccc(C)o2)nc2ccccc12 | 56%
COc1ccc(-c2ccc(=O)n(CC(=O)Nc3cccc(O)c3)n2)cc1OC | 53%
N/C(=N\OC(=O)CCCN1C(=O)c2ccccc2C1=O)c1ccccn1 | 55%
Cc1ccc(Nc2c(-c3ccsc3)nc3cccc(C)n23)cc1 | / | PKM2 inh CRC=4%;PKM2 FLuc cs=-4%;PKM2 inh LDH=?
COc1ccc(C(=O)OCC(=O)NCc2ccccc2)c(OC)c1OC | 38%
Cc1ccc(-c2nc(CN(Cc3cnn(C)c3)C(C)C)c(C)o2)o1 | 41%
Cc1ccc(NC(=O)COC(=O)CNC(=O)c2ccc3ccccc3c2)c([N+](=O)[O-])c1 | 33%
CC(=O)c1cc2c(cc1NC(=O)CSc1nc3ccccc3[nH]1)OCO2 | 32%
CNS(=O)(=O)c1ccc(NCC2COc3ccccc3O2)c([N+](=O)[O-])c1 (stereo not given) | 43%
COc1ccc(-c2nc(-c3ccccn3)no2)cc1 | 3.5µM* | PKM2 inh CRC=5.8µM*;PKM2 FLuc cs=3.3µM*;PKM2 inh LDH=-12%
C(=N\n1cnnc1)/c1ccccn1 | -9%
Cc1ccc(-n2[nH]c(C)c(/C=N/c3ccccn3)c2=O)cc1 | 11µM* | PKM2 inh CRC=?;PKM2 FLuc cs=?;PKM2 inh LDH=-11%
Cc1c(C(=O)Nc2cccc(N(C)S(C)(=O)=O)c2)cccc1[N+](=O)[O-] | 53%
COc1ccc(Nc2c(-c3ccc(C)o3)nc3ccccn23)cc1 | / | PKM2 inh CRC=11%;PKM2 FLuc cs=5%;PKM2 inh LDH=10%
Cc1ccc(NC(=O)c2cc(N3C(=O)C=CC3=O)ccc2Cl)cc1C | 85%
CC(=O)CCc1c(C)nc2ccc(C)cc2c1Cl | 78%
O=C(Nc1nc2ccccc2n1CCOc1ccccc1)c1ccco1 | -6%
C=CCNC(=O)c1c2c(nc3ccccc13)-c1ccccc1CC2 | -3%
Oc1ccc(/C=N/N2CCN(C3c4ccccc4-c4ccccc43)CC2)cc1O | 79%
N#C/C(=C/Nc1ccccc1C(=O)O)C(N)=O | -8%
SMILES | PKM2 inhibitor | others
COc1ccc(-c2nc3cccc(C)n3c2Nc2ccc(C)cc2)cc1 | / | PKM2 inh CRC=6%;PKM2 FLuc cs=-3%;PKM2 inh LDH=?
COc1ccc(S(=O)(=O)NCc2c(-c3ccccc3)noc2C)c(OC)c1 | 78%
CCn1c(SCC(=O)Nc2cccc(C)c2)nc2nc3c(cc2c1=O)COC(C)(C)C3 | 67%
Cc1cc(OCC(=O)NC(Cc2ccc(Cl)cc2)C(=O)O)c2c(C)c(C)c(=O)oc2c1 (stereo not given) | 43%
CCCCC1=CC2=C(c3ccco3)C(=O)C(C)(OC(=O)c3ccc(OC)cc3)C(=O)C2=CN1C1CCCCC1 (stereo not given) | 43%[11.5 µM]
COc1ccc(-c2nc3ccccn3c2Nc2ccccc2C)cc1 | / | PKM2 inh CRC=?;PKM2 FLuc cs=0%;PKM2 inh LDH=-28%
Cc1cccc(NS(=O)(=O)c2cc3c(cc2C)NC(=O)CO3)c1 | 89%
O=C(O)/C=C/C(=O)Nc1ccccc1SC(F)(F)F | 52%
O=C(/C=C/c1ccccc1[N+](=O)[O-])Nc1cccnc1 | 47%
Cc1ccc(NS(=O)(=O)c2cc3c4c(cccc4c2)C(=O)NC3=O)cc1C | 97%
N#CCn1cnc2sc(-c3ccccc3)cc2c1=O | 31%
O=C1C(c2cc(=O)c3ccccc3[nH]2)=C(O)c2ccccc21 | 11µM* | PKM2 inh CRC=16µM*;PKM2 FLuc cs=-13%;PKM2 inh LDH=?
O=c1c2sccc2nc(SCc2ccc([N+](=O)[O-])cc2)n1Cc1ccccn1 | 39%
O=C1c2ccccc2C(=O)N1Cc1ccc2c(c1)OCO2 | 44%
COc1cc(CN2CCNC(=O)C2CC(=O)N(C)Cc2ncc[nH]2)cc(OC)c1 (stereo not given) | 73%
Cc1ccccc1-c1nc(-c2ccccn2)no1 | 8.9µM* | PKM2 inh CRC=12µM*;PKM2 FLuc cs=5.2µM*;PKM2 inh LDH=-3%
COc1ccc(NC(=O)/C(Cl)=C(/Cl)S(=O)Cc2ccc(Cl)cc2)cn1 (stereo not given) | 36%
COc1ccc(-c2csc(NC(=O)CSc3nc(C)nc4sc(C(=O)O)c(C)c34)n2)cc1 | 45%
Cc1ccc(Nc2c(-c3ccc(C)o3)nc3cccc(C)n23)cc1 | / | PKM2 inh CRC=14%;PKM2 FLuc cs=0%;PKM2 inh LDH=6.5µM*
Cc1ccc(S(=O)(=O)/N=c2\ccc(Cl)cn2C(F)F)cc1 | 66%
CC(=O)c1ccccc1OC(=O)CCN1C(=O)c2ccccc2C1=O | 47%
CN(Cc1ccon1)Cc1cn(C)nc1-c1cccc(Cl)c1 | 10µM* | PKM2 inh CRC=6%;PKM2 FLuc cs=-1%;PKM2 inh LDH=-9%
N/C(=N\OC(=O)c1ccccc1)c1ccccn1 | 4µM* | PKM2 inh CRC=9.2µM*;PKM2 FLuc cs=4.1µM*;PKM2 inh LDH=-9%
COc1cccc(/C=N/Nc2ncnc3c2[nH]c2ccc(C)cc23)c1OC | 57%
Cc1ccc(NS(=O)(=O)c2c(C)nc3sccn3c2=O)cc1C | 81%
SMILES | PKM2 inhibitor | others
O=[N+]([O-])c1cccc(S(=O)(=O)c2ccc(NCCO)c([N+](=O)[O-])c2)c1 | 69%
Cc1ccc(NS(=O)(=O)c2c(C)nc3sccn3c2=O)c(C)c1 | 55%
COc1ccc2c(c1)c(C(=O)N/N=C/c1ccc(O)c(O)c1)c(C)n2C | 48%
Cc1ccc(NC(=S)N2CCN(S(=O)(=O)c3ccc(C)cc3)CC2)cc1 | 34%
Nc1cc2c(cc1O)CCCC2 | 37%
CCOC(=O)c1c(-c2ccc(C)o2)csc1NC(=S)NC(=O)c1cccs1 | 37%
Cc1ccc(CNC(=O)CCC2CCCN(C(=O)c3ccc4c(c3)OCO4)C2)o1 (stereo not given) | 55%
O=C(C1CCC1)N1CCc2cc(S(=O)(=O)Nc3ccc4c(c3)OCO4)ccc21 | 92%
COc1ccc(C(=O)NCCN2C(=O)S/C(=C\c3cccnc3)C2=O)cc1[N+](=O)[O-] | 97%
CS(=O)(=O)N(CC(=O)Nc1ccc(S(=O)(=O)N2CCOCC2)cc1)c1ccccc1Br | 32%
COC(=O)c1ccc(COc2ccccc2/C=C/C(=O)c2ccc(OCC(=O)O)cc2)cc1 | 36%
O=C(Nc1ccc(N2CCOCC2)c(Cl)c1)c1ccc(-n2cnnc2)cc1Cl | 43%
CCOc1ccc(C(=O)O/N=C(\N)c2ccccn2)cc1 | 7.9µM* | PKM2 inh CRC=5.8µM*;PKM2 FLuc cs=6.5µM*;PKM2 inh LDH=-10%
Cc1cc2c(cc1S(=O)(=O)Nc1cccc(C)c1C)n(C)c(=O)c(=O)n2C | 87%
O=c1c2ccccc2sn1-c1cc(S(=O)(=O)N2CCOCC2)ccc1N1CCCC1 | 3.5µM* | PKM2 inh CRC=6.5µM*;PKM2 FLuc cs=1%;PKM2 inh LDH=?
O=C(CNC(=O)c1ccc(Br)o1)OCC(=O)c1cccc([N+](=O)[O-])c1 | 59%
Cc1ccc(CC2CC(=O)N(Cc3ccco3)C2=O)cc1 (stereo not given) | 30%
CC(C)c1ccc(N(CC(=O)NCC2CCCO2)C(=O)Cn2nnc(-c3cccs3)n2)cc1 (stereo not given) | 50%
